# Measurements: PubChem BioAssay AID1159580 (chemical genetic matrix, 2015)
# The whole screen tested about 5,500 compounds, of which about 2,000 (36%) were called active. Inconclusive results (about 18%) are left out. Some of the results follow. Values without a mark were called inactive. No stated cut-off is given here; in the data, active means normalized growth mostly below about 0.91 (no sharp cut-off); inconclusive means no clear call, values can overlap the other calls; inactive means mostly above about 0.92.
# Assay: chemical genetic growth profiling, strain panel (AID 1159580);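 further: tested at 20 µM; growth read once vehicle control cultures reached saturation at 30 °C; 1 = growth at the plate median or of vehicle wells; lower values mean less growth of the strain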
# Conditions: growth OD
structure (smiles),measurement,setting,value
O=C1c2ccccc2C(=O)c2c1ccc(O)c2O,normalized growth,"S. cerevisiae deletion strains, locus YJL187C, strain SWE1, hits give low values",0.524 (active)
same,normalized growth,"S. cerevisiae deletion strains, locus YJR066W, strain TOR1, hits give low values",0.565 (active)
same,normalized growth,"S. cerevisiae deletion strains, locus YKL009W, strain mrt4, hits give low values",0.907
same,normalized growth,"S. cerevisiae deletion strains, locus YKL068W, hits give low values",0.854 (active)
same,normalized growth,"S. cerevisiae deletion strains, locus YKL085W, strain MDH1 (second series), hits give low values",0.868 (active)
same,normalized growth,"S. cerevisiae deletion strains, locus YKL085W, strain MDH1, hits give low values",0.868 (active)
same,normalized growth,"S. cerevisiae deletion strains, locus YKL160W, strain elf1, hits give low values",0.568 (active)
same,normalized growth,"S. cerevisiae deletion strains, locus YKL190W, strain CNB1, hits give low values",0.286 (active)
same,normalized growth,"S. cerevisiae deletion strains, locus YKR001C, strain vps1, hits give low values",0.26 (active)
same,normalized growth,"S. cerevisiae deletion strains, locus YKR026C, strain gcn3, hits give low values",0.744 (active)
same,normalized growth,"S. cerevisiae deletion strains, locus YKR091W, strain srl3, hits give low values",0.714 (active)
same,normalized growth,"S. cerevisiae deletion strains, locus YLL001W, strain dnm1, hits give low values",0.492 (active)
same,normalized growth,"S. cerevisiae deletion strains, locus YLL026W, hits give low values",0.576 (active)
same,normalized growth,"S. cerevisiae deletion strains, locus YLL041C, strain sdh2, hits give low values",0.733 (active)
same,normalized growth,"S. cerevisiae deletion strains, locus YLR027C, strain aat2, hits give low values",0.578 (active)
same,normalized growth,"S. cerevisiae deletion strains, locus YLR039C, strain RIC1, hits give low values",0.149 (active)
same,normalized growth,"S. cerevisiae deletion strains, locus YLR058C, strain SHM2, hits give low values",0.203 (active)
same,normalized growth,"S. cerevisiae deletion strains, locus YLR102C, strain apc9, hits give low values",0.516 (active)
same,normalized growth,"S. cerevisiae deletion strains, locus YLR113W, strain HOG1, hits give low values",0.56 (active)
same,normalized growth,"S. cerevisiae deletion strains, locus YLR221C, strain rsa3, hits give low values",0.538 (active)
same,normalized growth,"S. cerevisiae deletion strains, locus YLR258W, strain gsy2, hits give low values",0.58 (active)
same,normalized growth,"S. cerevisiae deletion strains, locus YLR262C, strain YPT6 (second series), hits give low values",0.201 (active)
same,normalized growth,"S. cerevisiae deletion strains, locus YLR268W, strain sec22, hits give low values",0.194 (active)
same,normalized growth,"S. cerevisiae deletion strains, locus YLR320W, strain mms22, hits give low values",0.374 (active)
same,normalized growth,"S. cerevisiae deletion strains, locus YLR342W, strain FKS1, hits give low values",0.453 (active)
same,normalized growth,"S. cerevisiae deletion strains, locus YLR357W, strain rsc2, hits give low values",0.579 (active)
same,normalized growth,"S. cerevisiae deletion strains, locus YLR370C, strain arc18, hits give low values",0.539 (active)
same,normalized growth,"S. cerevisiae deletion strains, locus YLR371W, strain rom2, hits give low values",0.316 (active)
same,normalized growth,"S. cerevisiae deletion strains, locus YLR384C, strain iki3, hits give low values",0.574 (active)
same,normalized growth,"S. cerevisiae deletion strains, locus YLR418C, strain cdc73, hits give low values",0.225 (active)
same,normalized growth,"S. cerevisiae deletion strains, locus YML016C, strain PPZ1, hits give low values",0.195 (active)
same,normalized growth,"S. cerevisiae deletion strains, locus YML032C, strain rad52, hits give low values",0.487 (active)
same,normalized growth,"S. cerevisiae deletion strains, locus YML120C, strain ndi1, hits give low values",0.602 (active)
same,normalized growth,"S. cerevisiae deletion strains, locus YML124C, strain tub3, hits give low values",0.547 (active)
same,normalized growth,"S. cerevisiae deletion strains, locus YMR058W, strain fet3, hits give low values",0.444 (active)
same,normalized growth,"S. cerevisiae deletion strains, locus YMR078C, strain ctf18, hits give low values",0.455 (active)
same,normalized growth,"S. cerevisiae deletion strains, locus YMR125W, strain sto1, hits give low values",0.773 (active)
same,normalized growth,"S. cerevisiae deletion strains, locus YMR129W, hits give low values",0.69 (active)
same,normalized growth,"S. cerevisiae deletion strains, locus YMR205C, strain PFK2, hits give low values",0.423 (active)
same,normalized growth,"S. cerevisiae deletion strains, locus YMR223W, strain ubp8, hits give low values",0.408 (active)
same,normalized growth,"S. cerevisiae deletion strains, locus YMR231W, strain pep5, hits give low values",0.641 (active)
same,normalized growth,"S. cerevisiae deletion strains, locus YMR263W, strain SAP30, hits give low values",0.295 (active)
same,normalized growth,"S. cerevisiae deletion strains, locus YMR307W, strain GAS1, hits give low values",0.167 (active)
same,normalized growth,"S. cerevisiae deletion strains, locus YNL067W, strain RPL9B, hits give low values",0.324 (active)
same,normalized growth,"S. cerevisiae deletion strains, locus YNL071W, strain lat1, hits give low values",0.386 (active)
same,normalized growth,"S. cerevisiae deletion strains, locus YNL128W, strain TEP1, hits give low values",0.216 (active)
same,normalized growth,"S. cerevisiae deletion strains, locus YNL153C, strain GIM3, hits give low values",0.28 (active)
same,normalized growth,"S. cerevisiae deletion strains, locus YNL183C, strain NPR1, hits give low values",0.596 (active)
same,normalized growth,"S. cerevisiae deletion strains, locus YNL209W, strain ssb2, hits give low values",0.265 (active)
same,normalized growth,"S. cerevisiae deletion strains, locus YNL233W, strain BNI4, hits give low values",0.246 (active)
same,normalized growth,"S. cerevisiae deletion strains, locus YNL248C, strain rpa49, hits give low values",0.458 (active)
same,normalized growth,"S. cerevisiae deletion strains, locus YNL250W, strain rad50, hits give low values",0.895 (active)
same,normalized growth,"S. cerevisiae deletion strains, locus YNL271C, strain bni1, hits give low values",0.828 (active)
same,normalized growth,"S. cerevisiae deletion strains, locus YNL298W, strain CLA4, hits give low values",0.775 (active)
same,normalized growth,"S. cerevisiae deletion strains, locus YNL307C, strain MCK1, hits give low values",0.188 (active)
same,normalized growth,"S. cerevisiae deletion strains, locus YNL322C, strain KRE1 (second series), hits give low values",0.726 (active)
same,normalized growth,"S. cerevisiae deletion strains, locus YNR049C, strain mso1, hits give low values",0.659 (active)
same,normalized growth,"S. cerevisiae deletion strains, locus YNR052C, strain pop2, hits give low values",0.218 (active)
same,normalized growth,"S. cerevisiae deletion strains, locus YOL012C, strain htz1",0.219
same,normalized growth,"S. cerevisiae deletion strains, locus YOL147C, strain pex11, hits give low values",0.362 (active)
same,normalized growth,"S. cerevisiae deletion strains, locus YOR001W, strain rrp6, hits give low values",0.608 (active)
same,normalized growth,"S. cerevisiae deletion strains, locus YOR061W, strain CKA2, hits give low values",0.237 (active)
same,normalized growth,"S. cerevisiae deletion strains, locus YOR069W, strain VPS5, hits give low values",0.314 (active)
same,normalized growth,"S. cerevisiae deletion strains, locus YOR070C, strain gyp1, hits give low values",0.496 (active)
same,normalized growth,"S. cerevisiae deletion strains, locus YOR080W, strain dia2, hits give low values",0.638 (active)
same,normalized growth,"S. cerevisiae deletion strains, locus YOR083W, strain WHI5, hits give low values",0.475 (active)
same,normalized growth,"S. cerevisiae deletion strains, locus YOR106W, strain vam3, hits give low values",0.302 (active)
same,normalized growth,"S. cerevisiae deletion strains, locus YOR136W, strain idh2, hits give low values",0.433 (active)
same,normalized growth,"S. cerevisiae deletion strains, locus YOR144C, strain elg1, hits give low values",0.561 (active)
same,normalized growth,"S. cerevisiae deletion strains, locus YOR184W, strain ser1, hits give low values",0.209 (active)
same,normalized growth,"S. cerevisiae deletion strains, locus YOR231W, strain MKK1, hits give low values",0.707 (active)
same,normalized growth,"S. cerevisiae deletion strains, locus YOR265W, strain rbl2, hits give low values",0.503 (active)
same,normalized growth,"S. cerevisiae deletion strains, locus YOR270C, strain vph1, hits give low values",0.278 (active)
same,normalized growth,"S. cerevisiae deletion strains, locus YOR290C, strain snf2, hits give low values",0.41 (active)
same,normalized growth,"S. cerevisiae deletion strains, locus YOR316C, strain cot1, hits give low values",0.474 (active)
same,normalized growth,"S. cerevisiae deletion strains, locus YPL051W, strain arl3, hits give low values",0.295 (active)
same,normalized growth,"S. cerevisiae deletion strains, locus YPL078C, strain atp4, hits give low values",0.471 (active)
same,normalized growth,"S. cerevisiae deletion strains, locus YPL106C, strain sse1, hits give low values",0.502 (active)
same,normalized growth,"S. cerevisiae deletion strains, locus YPL240C, strain hsp82, hits give low values",0.613 (active)
same,normalized growth,"S. cerevisiae deletion strains, locus YPL256C, strain CLN2, hits give low values",0.749 (active)
same,normalized growth,"S. cerevisiae deletion strains, locus YPR119W, strain clb2, hits give low values",0.558 (active)
same,normalized growth,"S. cerevisiae deletion strains, locus YPR141C, strain kar3, hits give low values",0.854 (active)
same,normalized growth,"S. cerevisiae deletion strains, locus YPR163C, strain tif3, hits give low values",0.214 (active)
same,normalized growth,"S. cerevisiae deletion strains, locus YPR167C, strain met16, hits give low values",0.377 (active)
same,normalized growth,"S. cerevisiae deletion strains, strain wtn01, hits give low values",0.295 (active)
same,normalized growth,"S. cerevisiae strains, strain wild type, hits give low values",0.166 (active)
